# Assay results: PubChem BioAssay AID624416 (The Scripps Research Institute Molecular Screening Center, 2012)
# Hit rate of the full screen: of about 360,000 compounds, about 1,500 (0.42%) were called active. The sample holds actives, similar compounds and a random draw of the others, so the mix is not that of the screen. Unmarked numbers belong to inactive results. No stated cut-off is given here; in the data, active means inhibition above about 8.5%; inactive means the rest.
# Tested on: HIV-1 gp120 / PG9 antibody interaction
# Experiment: binders of HIV-1 gp120 antibody PG9, primary screen, biochemical, TR-FRET (AID 624416)
# Conditions: TR-FRET gp120-PG9 antibody binding; at 6.7 µM; stronger effect = higher value
row,SMILES,inhibition
1,CCCCNC(=O)c1c[nH]c2ccc(S(=O)(=O)Nc3ccc(OCC)cc3)cc2c1=O,2.91%
2,O=C(CSc1nc(C2CC2)nc2ccccc12)Nc1ccc2c(c1)OCCO2,-1.48%
3,Nc1nc2c(ncn2[C@@H]2O[C@H](C(=O)N[C@H](Cc3ccccc3)C(=O)NCC3CCCCC3)[C@@H](O)[C@H]2O)c(=O)[nH]1,-1.03%
4,O=C(C(=O)N1CCC(CNS(=O)(=O)Cc2ccccc2)CC1)c1cc2ccccc2o1,0.63%
5,CCCN1C(=O)c2[nH]nc(-c3ccccc3)c2C1c1ccccc1 (configuration not stated),-1.03%
6,COC(=O)Cc1nnn2c1[C@H](C)[C@H](c1ccccc1Br)OCC2,1.33%
7,CSc1nc2c(c(=O)[nH]1)C(c1cccc(Cl)c1Cl)CC(=O)N2 (configuration not stated),-0.61%
8,COc1ccc(C)cc1NC(=O)CSc1ccc(Cl)cc1,-1.28%
9,O=C(NN=Cc1ccco1)C(=O)Nc1ccc(Cl)c([N+](=O)[O-])c1,-2.26%
10,COc1ccc(-c2ccccc2C2Cc3nnccc3CN2C(=O)Nc2ccccc2)cc1 (configuration not stated),-1.16%
11,CC(C)(C)c1ccc(S(=O)(=O)NCC2CCN(C(=O)C(=O)c3cc4ccccc4o3)CC2)cc1,-1.81%
12,CSc1nnc(SCc2nc3sc(C(=O)O)c(C)c3c(=O)[nH]2)s1,-1.42%
13,C=CCn1c(=NC(=O)c2ccc(S(=O)(=O)N3CCCC3)cc2)sc2cc(NC(C)=O)ccc21,13% (active)
14,COc1ccc(CCNC(=O)COC(=O)c2cnc(Cl)c(Cl)c2)cc1,-0.95%
15,COc1ccc(Sc2ccc(NC(=O)c3cccc(Cl)c3)cc2C#N)cc1,-1.17%
16,COC(=O)C1=C(C)N(Cc2ccccc2C(F)(F)F)C(=NCC2CC2)NC1c1cccc(Cl)c1 (configuration not stated),-1.5%
17,COC(=O)[C@]12C[C@H](CC(=O)NCCC(C)C)C(=O)N(CCc3ccc(OC)c(OC)c3)C1=C[C@H](C(C)(C)C)O[C@@H]2C,0.69%
18,CCN(CC)S(=O)(=O)c1ccc2[nH]cc(C(=O)NCCc3ccccc3)c(=O)c2c1,-0.32%
19,COc1ccccc1CCn1cnc(-c2ccccc2)c1C(C)C,2.18%
20,CCc1c(-c2ccccc2)nc(N)c(C#N)c1-c1cccs1,-2.39%
21,COC(=O)C1=C(C)N(Cc2ccc(C(F)(F)F)cc2)C(=NCc2ccc(C(F)(F)F)cc2)NC1c1cccc(Cl)c1 (configuration not stated),-0.79%

row,SMILES,inhibition
1,Cc1nnc(OCC(=O)NCCC2=CCCCC2)c2ccccc12,-0.11%
2,Cc1ccc(-c2cc(C(=O)NCc3cn(C)nc3C)c3cc(Br)ccc3n2)cc1,11.4% (active)
3,CCc1ccccc1OCC(=O)Nc1ccc2c(c1)OCCO2,-0.52%
4,O=C(COC(=O)c1cccc(Cl)c1Cl)NC1CCCCCC1,-0.6%
5,O=C1[C@@H](c2ccccc2)[C@@H](c2ccccc2)N1c1ccccc1,-1.27%
6,Nc1ccc(-c2nnc(-c3ccc(-c4ccccc4)cc3)o2)cc1,9.48% (active)
7,COc1cccc(NC(=O)N(C)C[C@@H]2OCc3cn(nn3)CCCC(=O)N([C@@H](C)CO)C[C@H]2C)c1,0.85%
8,Cc1ccc(-n2nc(-c3ccco3)cc2C(=O)NCc2cccnc2)cc1,1.7%
9,CCc1ccc(NC(=O)CSc2nnc(-c3cnccn3)n2Cc2ccco2)cc1,14.2% (active)
10,CCOC(=O)c1c(C)[nH]c(C(=O)COc2ccc3c(c2)OCO3)c1C,3.13%
11,Cn1c(=S)sc2ccc3ccccc3c21,14.2% (active)
12,COc1ccc(Cl)cc1NC(=O)CN1CCN(C(=O)N2CCOCC2)CC1,1.73%
13,CC[C@H](NC(=O)[C@H](Cc1ccccc1)NC(=O)[C@H]1O[C@@H](n2cnc3c(=O)[nH]c(N)nc32)[C@H](O)[C@@H]1O)c1ccccc1,1.17%
14,CCN(CC)CCNC(=O)c1ccc(NS(=O)(=O)c2ccc3c(c2)OCCO3)cc1,-1.11%
15,COc1cccc(CNC(=O)[C@H]2CCCN2C(=O)[C@H]2CCCN2C(=O)c2cc(F)cc(F)c2)c1,-0.29%
16,Cc1ccc2nc(CN(C)C(=O)[C@@H](Cc3ccccc3)NC(=O)[C@H]3O[C@@H](n4ccc(=O)[nH]c4=O)[C@H](O)[C@@H]3O)[nH]c2c1,-1.8%
17,COc1ccc(SSc2ccc(OC)cc2C(=O)O)c(C(=O)O)c1,-0.62%
18,COc1ccc(CCNC(=O)CSc2nc(-c3ccc(OC)c(OC)c3)ccc2C#N)cc1,16% (active)
19,COCCNC(=O)c1ccccc1-c1nc(-c2ccccc2Cl)no1,-2.1%
20,COCc1[nH]nc2c1C(c1ccccc1)N(c1ccccc1)C2=O (configuration not stated),0.32%
21,Cc1cc(Br)cn2c(Cc3ccccc3C(F)(F)F)c(-c3ccc(C#N)cc3)nc12,0.29%

row,SMILES,inhibition
1,COCCCN1C(=O)C(=O)/C(=C(/O)c2ccc3c(c2)CC(C)O3)C1c1cccnc1 (configuration not stated),3.22%
2,CCc1c(-c2ccccc2OC)ncn1CCc1ccccc1OC,0.74%
3,O=C(COC(=O)c1ccc2c(c1)OCCO2)NCc1ccccc1Cl,9.13% (active)
4,COC(=O)C1=C(C)N(Cc2ccc(F)cc2)C(=S)NC1c1cccc(Cl)c1 (configuration not stated),-0.02%
5,COc1ccc2ccccc2c1CNc1nnnn1C,0.54%
6,COC(=O)C(C(=O)OC)c1ccccc1NS(=O)(=O)c1cccc2ccccc12,0.18%
7,CC(=O)Nc1ccc(C(=O)CSc2nc3ccc(C)cc3[nH]2)cc1,-0.81%
8,CC(C)(C)n1nc(C2CC2)c(Br)c1NC(=O)c1ccccc1F,0.97%
9,Nc1ncnc2c1ncn2[C@@H]1O[C@H](C(=O)N[C@@H](CCc2ccccc2)C(=O)N2CCCN(Cc3cccs3)CC2)[C@@H](O)[C@H]1O,0.34%
10,CCOc1cc(C2C(C(=O)c3ccco3)=C(O)C(=O)N2Cc2ccccc2)ccc1O (configuration not stated),0.36%
11,COC(=O)c1cc2c(c3c4ccccc4n(S(=O)(=O)c4cccc(C)c4)c13)C(=O)N(Cc1ccccc1)C2,0.57%
12,C[C@@H](CN1C2=NC[C@@H](Cc3ccccc3)N2C[C@H]1Cc1ccc(O)cc1)NC(=O)CCC1CCCCC1,-0.86%
13,COC(=O)Cc1nnn2c1[C@H](C)[C@H](c1ccccc1[N+](=O)[O-])OCC2,0.5%
14,CCCCNC(=O)CSc1nc2n[nH]c(C)c2c(=N)n1-c1cccc(Cl)c1C,20.8% (active)
15,Cc1nc(N2CCN(c3ccccn3)CC2)c2c(C)c(C(=O)Nc3ccc(F)c(Cl)c3)sc2n1,-0.31%
16,Cc1ccc2nc(-c3ccc(CN4CCC(n5cc(-c6ccccc6)[nH]c5=O)CC4)cc3)c(-c3ccccc3)nc2c1,-0.32%
17,Cc1c(-c2ccccc2)nc(N)c(C#N)c1-c1cccs1,12.2% (active)
18,CC(=O)Nc1ccc(Nc2nc3c(S(=O)(=O)c4ccc(C)c(C)c4)nnn3c3ccccc23)cc1,1.78%
19,O=C1COc2ccc(C(=O)COC(=O)c3ccccc3Cl)cc2N1,28.2% (active)
20,CSc1ncccc1C(=O)NCc1ccccc1Cl,-1.41%
21,NNc1nc2c(Cl)cccc2s1,-3.22%

row,SMILES,inhibition
1,Cc1ccc(C(=O)NCC(=O)OCc2nnc(-c3ccccc3)o2)cc1,1.54%
2,CC(C)OCCCNC(=O)c1cc(Sc2ccc(F)cc2)nc2ccccc12,17.2% (active)
3,Cc1cccc(NC(=O)Cc2ccc(Br)cc2)n1,1.95%
4,Cc1nn(C)cc1CNC(=O)Nc1ccc(Cl)cc1,-1.07%
5,CCn1nnc2cc(C(=O)Nc3ccc(C(=O)OC(C)C)cc3)ccc21,20.3% (active)
6,CC(C)CCNC(=O)c1cccnc1Sc1ccccc1,-0.45%
7,COc1ccc(CCNC(=O)CSc2nc(C)nc3c2oc2ccccc23)cc1OC,-0.52%
8,O=C(COC(=O)c1cccc(Br)c1)Nc1cccc2c1C(=O)c1ccccc1C2=O,12% (active)
9,COC(=O)C1=C(C)NC(=S)NC1c1ccc(OC)cc1 (configuration not stated),-0.48%
10,CCOC(=O)N1CCN(C(=O)C[C@H]2C[C@@]3(C(=O)OC)C(=C[C@H](C4CCCC4)O[C@@H]3C)N(Cc3ccccc3)C2=O)CC1,-1.34%
11,CCOc1ccccc1C(=O)N1CCC[C@@H]1C(=O)N1CCC[C@H]1C(=O)NCc1ccccc1,2.14%
12,COCCCNc1nc2c(-c3cccc(C)c3)nnn2c2ccc(Cl)cc12,10.3% (active)
13,Cc1ccccc1OCC(=O)Nc1nc(C)c(C(=O)N(C)C)s1,0.64%
14,c1ccc(Cc2ccc(OCCn3ccnc3)cc2)cc1,-0.66%
15,COc1ccc(-n2nnnc2SCC(=O)NCc2cccs2)cc1,0.22%
16,COCCCNC(=O)C[C@H]1C[C@@]2(C(=O)OC)C(=C[C@H](C(C)(C)C)O[C@@H]2C)N(Cc2ccc3c(c2)OCO3)C1=O,0.35%
17,O=C(COC(=O)Cn1cnc2ccccc21)Nc1cccc2c1C(=O)c1ccccc1C2=O,-1.23%
18,COc1ccccc1-c1ccc([C@@H]2C[C@H]3[C@H](CON3C)CN2S(=O)(=O)c2cc(Cl)cc(Cl)c2)cc1,-0.23%
19,O=C1C(=O)N(CCN2CCOCC2)C(c2cccc(Cl)c2)/C1=C(/O)c1ccc2c(c1)OCO2 (configuration not stated),30.6% (active)
